Shown are actives, neighbours in structure and some others; about 1.2% of the full set was active somewhere.
LmPK inhibitor = inhibitors of Leishmania mexicana pyruvate kinase | purified LmPK, Kinase-Glo ATP luminescence, 1 h | 290,000 compounds, 0.37% hits | AID 1721 | Q27686 | Potency, µM (series often up to 57.5 µM), for inactives: top-dose activity change, negative = inhibition, actives largely listed as inhibitors; also: % is scaled to controls: 0 for no effect and ±100 for the full control effect
Target sequence (Q27686 whole entry, looked up): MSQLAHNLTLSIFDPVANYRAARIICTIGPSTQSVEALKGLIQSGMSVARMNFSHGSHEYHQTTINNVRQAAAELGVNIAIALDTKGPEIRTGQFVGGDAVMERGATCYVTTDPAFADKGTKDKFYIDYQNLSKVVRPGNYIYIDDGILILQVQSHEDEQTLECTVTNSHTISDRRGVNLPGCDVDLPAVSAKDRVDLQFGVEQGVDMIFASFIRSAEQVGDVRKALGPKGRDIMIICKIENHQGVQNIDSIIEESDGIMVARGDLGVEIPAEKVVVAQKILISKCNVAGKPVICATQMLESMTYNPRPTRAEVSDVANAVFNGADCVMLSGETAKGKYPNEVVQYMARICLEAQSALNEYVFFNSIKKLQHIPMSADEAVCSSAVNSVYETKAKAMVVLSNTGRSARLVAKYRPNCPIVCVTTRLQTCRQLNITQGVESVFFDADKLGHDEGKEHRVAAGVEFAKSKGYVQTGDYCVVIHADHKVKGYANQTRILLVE
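0.1 nM LmPK, 0.5 mM PEP, 0.1 mM ADP; 50 mM imidazole pH 7.2, 7 mM MgCl2, 50 mM KCl; 1 h RT. Kinase-Glo luminescence readout, normalized to no-enzyme (full inhibition) and uninhibited wells.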
Tb PYK inh = inhibitors of Trypanosoma brucei pyruvate kinase | TbPYK enzyme, Kinase-Glo Plus ATP luminescence, 45 min | Potency, µM (doses to about 76.8 µM), inactives show top-dose activity, negative = inhibition, most hits filed as inhibitors | 410,000 compounds, 0.12% hits; also: % is scaled to controls: 0 for no effect and ±100 for the full control effect; nearly all actives have a fitted effect of over 50% in size
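Quantitative HTS: titrated library compounds versus trypanosomal pyruvate kinase in TEA buffer (pH 7.2) containing KCl, MgCl2, BSA and Tween-20. Reactions were initiated with ADP, 130 uM final. Kinase-Glo Plus luminescence was read after 45 min at RT.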
AMA1-RON2 inh = AMA1-RON2 (P. falciparum) interaction inhibition | 360,000 compounds, 0.2% hits | AID 720542 | Potency, µM (highest dose often 58.2 µM), for the others: at the top dose activity change, negative = inhibition, most hits filed as inhibitors | AlphaScreen AMA1-biotinylated RON2 peptide binding;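 also: 0% = vehicle wells and -100% = peptide control; nearly all actives have a fitted effect of over 45% in size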
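AMA1 (3D7) with his tag at 25 nM final met compounds first, then biotinylated RON2 peptide at 25 nM; detection used donor plus acceptor beads, 10 µg/mL apiece, read by AlphaScreen after 30 min at room temperature.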
FBPA Giardia inh = Giardia lamblia aldolase inhibition | 290,000 compounds, 0.71% hits | Potency, µM (doses to about 59.6 µM), for inactives: top-dose activity, negative = inhibition, most hits filed as inhibitors | AID 2451 | purified Giardia FBPA; also: % is scaled to controls: 0 for no effect and ±100 for the full control effect; nearly all actives have a fitted effect of over 55% in size
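40 nM FBPA preincubated 10 min at RT with compound (up to 57.5 uM final), then substrate plus GAPDH/TPI/NAD/arsenate coupling and diaphorase/resazurin added. Fluorescence read after 20 min at RT, 525/598 nm.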
NS1 inh = blocks influenza NS1 protein function. Potency, µM (series often up to 46.1 µM), for inactives: at the highest dose activity, positive = more growth. 270,000 compounds, 0.4% hits. AID 2326; calls by dose curve; also: actives are rising curves; nearly all actives have a fitted effect of over 50% in size
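Compounds were scored for reversing the slow growth caused by influenza A NS1 in S. cerevisiae, measured by optical density at 600 nm. Assay medium contained 2% galactose at pH 6.0; NS1-free yeast of the same strain were the positive control.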
The depositor's hits bear a star; ? = inconclusive; . = not tested or not shown; [ ] = remark or other dose. Unless noted, calls follow the shape of the dose curve; as a rule, active = well fitted curve in the direction sought with a large enough effect; inconclusive = small, poorly fitted or top-dose-only effect, or another doubt; inactive = no such curve, though single readings can be large; an effect the other way counts as inactive or inconclusive. Potency is read from the fitted curve at half-maximal effect.

SMILES | LmPK inhibitor | Tb PYK inh | AMA1-RON2 inh | FBPA Giardia inh | NS1 inh
COC(=O)N1CCC2(CCN(C(=O)Nc3cccc(F)c3)CC2)CC1 | . | 3.4% | . | -0.8% | .
CN(C)c1ccc(/C=N/NC(=O)C2COc3ccccc3O2)o1 (stereo unspecified) | 6.7% | 28.2µM* | 40.1% | -14.6% | 7.8%
O=C(N/N=C/c1c(O)n(-c2ccccc2Cl)c(=O)c2ccccc12)C1COc2ccccc2O1 (stereo unspecified) | 5.4% | -1.9% | 84.2% | ? | 3.55µM*
C/C(=N\OC(=O)c1ccc(F)cc1)c1nccs1 | ? | -13.8% | 1.1% | 10.5% | -24.8%
CCn1cc(-c2n[nH]c(=S)n2-c2ccc(C)cc2Br)c(=O)c2ccc(C)nc21 | 7.94µM* | ? | 51.3% | 4.4% | -12.3%
CC(=O)N(c1ccccc1C)C1CCCC1 | -7.6% | -1.0% | 11.1% | -1.0% | ?
C=CC(=O)Nc1cccc(N(C)c2ccnc(Nc3ccc(N4CCN(C)CC4)cc3)n2)c1 | . | 2.0% | 22.4µM* | . | .
Cc1cc(C)cc(OCC(=O)Nc2ccc3c(c2)OCO3)c1 | -2.6% | -17.9% | 10µM* | -8.2% | -3.4%
CC(C)C(=O)NC(c1ccccc1)c1cc([N+](=O)[O-])c2cccnc2c1O (stereo unspecified) | 5.5% | -6.5% | ? | ? | 4.1%
C=CC1=C(C(=O)O)N2C(=O)C(NC(=O)Cc3ccccc3)C2SC1 (stereo unspecified) | 7.5% | 5.4% | 1.1% | 15.8µM* | 3.8%
O=C(Nc1cccc(C(F)(F)F)c1)Nc1cc(Cl)ccc1C(=O)O | . | . | . | 0.6% | .
CCOCCCNS(=O)(=O)c1ccc(NC(=O)c2ccccc2)cc1 | -3.1% | 2.4% | -7.9% | -4.9% | 2.1%
Cc1[nH]c2ccccc2c1C(C#N)(C#N)C1C(=O)c2ccccc2C1=O | -27.7% | 1.6% | -28.4% | 9.98µM* | 5.6%
Cc1nnc(N/N=C/c2cc(C)n(-c3ccc(F)cc3)c2C)n1N | 3.4% | -0.2% | 36.4% | 9.98µM* | -18.9%
S=C(NNc1cccc(Cl)c1)NC1CCCCC1 | 0.9% | 1.7% | 6.31µM* | -13.3% | .
CCC(c1nnc(SCc2nc3ccccc3s2)n1Cc1ccccc1)N(C)C (stereo unspecified) | 13.5% | -14.7% | -5.9% | -0.4% | -1.8%
COc1cc(Cl)c(NS(=O)(=O)c2ccc3c(c2)CC(C)N3C(=O)C2CCC2)c(OC)c1 (stereo unspecified) | . | 3.3% | . | . | .
NC(=O)C1(N2CCCCC2)CCN(C(=S)Nc2ccccc2)CC1 | -6.4% | 0.0% | 3.7% | 2.2% | 4.7%
S=c1[nH]nc(-c2ccco2)n1/N=C/c1ccc(Cl)cc1 | -12.0% | 3.98µM* | 56.0%[11.6 µM] | 13.0% | -23.1%
CCc1ccc(N2C(=O)Cc3c2nc(N)c(C#N)c3N)cc1 | 3.6% | -1.6% | 44.4% | -28.6% | 16.3%
COc1cccc(CCc2nnc(CCC(=O)NCCc3cccc(C)n3)o2)c1 | 0.9% | 0.9% | 31.2% | 3.4% | 4.6%
CCC/C=C(\CCC)C(NS(=O)(=O)c1cccs1)c1ccc(C(=O)OC)cc1 (stereo unspecified) | . | . | . | -7.2% | .
Cc1cc(C)c2c(=O)n(CC(=O)NCCCN3CCOCC3)sc2n1 | -16.4% | 6.31µM* | 17.8% | -19.0% | 2.8%
Cc1nnc(SCC2=C(C(=O)O)N3C(=O)C(NC(=O)Cn4nc(C(F)F)c(Cl)c4C)C3SC2)s1 (stereo unspecified) | -0.6% | -14.5% | 31.7% | 3.97µM* | .
N=C(N)c1ccc(OCCCOc2ccc(C(=N)N)cc2)cc1 | . | -4.2% | . | . | .
SMILES | LmPK inhibitor | Tb PYK inh | AMA1-RON2 inh | FBPA Giardia inh | NS1 inh
N#CC(Cc1ccc(O)c(O)c1)C(=O)N1CCc2ccccc21 (stereo unspecified) | . | . | . | ? | 3.1%
O=C(/C=C/c1ccc(OC2CSC2)cc1)c1ccccc1 | 25.1µM* | ? | 40.1% | 0.0% | -17.6%
CC(S(=O)(=O)c1ccccc1)S(=O)(=O)c1ccccc1 | . | 4.2% | -13.5% | . | .
Clc1cccc(Cl)c1/C=C/c1nc2ccccc2[nH]1 | ? | -5.4% | 9.1% | -14.4% | -65.6%
COc1ccccc1C=NNC(=O)NN=Cc1ccccc1OC | . | 0.3% | 54.7% | . | .
Nc1c(CC(=O)O)cccc1C(=O)c1ccccc1 | . | -7.4% | . | . | .
O=C(O)CCCSc1nc2ccccc2s1 | . | . | . | . | 0.0%
Cc1scc(-c2n[nH]c(=S)n2C(C)c2ccccc2)c1C (stereo unspecified) | 12.6µM* | 2.24µM* | 38.7% | 0.1% | -32.4%
COc1cc(NC(=O)NS(=O)(=O)c2ccc(C)cc2)cc(OC)c1 | 8.1% | -2.6% | 14.1% | 8.2% | 1µM*
CN1CCN(C2=C(Cl)C(=O)C(c3cnc(N4CCCCC4)s3)=C(Cl)C2=O)CC1 | ? | 1µM* | ? | 4.9% | 6.7%
Nc1ccc(C(=O)N(CCO)CCO)cc1 | 0.4% | 4.4% | 7.1% | -0.1% | -0.7%
